Where “and” joins values, the source holds several entries; their conditions need not be identical. Equal entries are not always repeated. The whole screen tested about 5,500 compounds, of which about 2,000 (36%) were called active. Inconclusive results (about 18%) are left out. Rule as the data show it: active = normalized growth mostly below about 0.91 (no sharp cut-off); inconclusive = no clear call, values can overlap the other calls; inactive = mostly above about 0.92. This is one part of the list.
Test: chemical genetic growth profiling, strain panel (AID 1159580);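 also: tested at 20 µM; growth read once vehicle control cultures reached saturation at 30 °C; 1 = growth at the plate median or of vehicle wells; lower values mean less growth of the strain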
Conditions: S. cerevisiae deletion strains, growth OD

Measured: normalized growth

Cc1cccc(CN2CCN(C(c3ccccc3)c3ccc(Cl)cc3)CC2)c1 (stereo not drawn)
inactive: locus YBR229C, strain ROT2, stronger effect = lower value 0.979 | locus YCL029C, strain bik1, stronger effect = lower value 0.961 | locus YCR088W, strain abp1, stronger effect = lower value 0.951 | locus YDL005C, strain med2, stronger effect = lower value 0.999 | locus YDL185W, strain tfp1, stronger effect = lower value 0.99 | locus YDR001C, strain nth1, stronger effect = lower value 0.978 | locus YDR101C, strain arx1, stronger effect = lower value 0.935 | locus YDR137W, strain rgp1, stronger effect = lower value 1.05 | locus YDR159W, strain sac3, stronger effect = lower value 0.925 | locus YDR334W, strain swr1, stronger effect = lower value 0.903 | locus YDR335W, strain msn5, stronger effect = lower value 0.976 | locus YDR392W, strain spt3, stronger effect = lower value 0.875 | locus YEL061C, strain CIN8 (second series), stronger effect = lower value 0.978 | locus YEL061C, strain CIN8, stronger effect = lower value 0.968 | locus YER110C, stronger effect = lower value 0.99 | locus YER111C, strain swi4, stronger effect = lower value 0.96 | locus YER167W, strain BCK2, stronger effect = lower value 0.971 | locus YGL078C, strain dbp3, stronger effect = lower value 0.987 | locus YGL167C, strain pmr1, stronger effect = lower value 0.983 | locus YGL173C, strain kem1, stronger effect = lower value 0.94 | locus YGL227W, strain vid30, stronger effect = lower value 0.963 | locus YGL240W, strain doc1, stronger effect = lower value 0.951 | locus YHR079C, strain IRE1 (second series), stronger effect = lower value 0.942 | locus YHR079C, strain IRE1, stronger effect = lower value 0.934 | locus YHR094C, strain hxt1, stronger effect = lower value 0.986 | locus YIL073C, strain SPO22, stronger effect = lower value 0.951 | locus YIL125W, strain kgd1, stronger effect = lower value 0.993 | locus YIR030C, strain dcg1, stronger effect = lower value 0.979 | locus YJL115W, strain asf1, stronger effect = lower value 0.927 | locus YJL134W, strain LCB3, stronger effect = lower value 0.989 | locus YJL154C, strain vps35, stronger effect = lower value 0.995 | locus YJL168C, strain set2, stronger effect = lower value 0.987 | locus YJR043C, strain POL32, stronger effect = lower value 0.903 | locus YJR066W, strain TOR1, stronger effect = lower value 0.926
0.393 (active) and 0.952 (inactive): locus YHR030C, strain SLT2, stronger effect = lower value
0.203 (active) and 0.96 (inactive): locus YJL095W, strain BCK1, stronger effect = lower value
active: locus YAL021C, strain ccr4, stronger effect = lower value 0.543 | locus YAL026C, strain drs2, stronger effect = lower value 0.59 | locus YAL030W, strain snc1, stronger effect = lower value 0.861 | locus YBL061C, strain skt5, stronger effect = lower value 0.771 | locus YBR009C, strain hhf1, stronger effect = lower value 0.58 | locus YBR021W, strain FUR4, stronger effect = lower value 0.645 | locus YBR023C, strain chs3, stronger effect = lower value 0.701 | locus YBR171W, strain sec66, stronger effect = lower value 0.879 | locus YBR231C, strain swc5, stronger effect = lower value 0.636 | locus YBR279W, strain paf1, stronger effect = lower value 0.777 | locus YCL011C, strain gbp2, stronger effect = lower value 0.633 | locus YCL016C, strain dcc1, stronger effect = lower value 0.723 | locus YCL061C, strain MRC1, stronger effect = lower value 0.902 | locus YCL069W, strain vba3, stronger effect = lower value 0.848 | locus YDL035C, strain GPR1, stronger effect = lower value 0.815 | locus YDL040C, strain nat1, stronger effect = lower value 0.922 | locus YDL074C, strain BRE1, stronger effect = lower value 0.498 | locus YDL101C, strain DUN1, stronger effect = lower value 0.887 | locus YDL134C, strain PPH21, stronger effect = lower value 0.806 | locus YDL192W, strain arf1, stronger effect = lower value 0.772 | locus YDR069C, strain doa4, stronger effect = lower value 0.787 | locus YDR162C, strain NBP2, stronger effect = lower value 0.737 | locus YDR195W, strain ref2 1.52 [resistant] | locus YDR297W, strain sur2, stronger effect = lower value 0.885 | locus YDR318W, strain mcm21, stronger effect = lower value 0.828 | locus YDR388W, stronger effect = lower value 0.648 | locus YDR502C, strain sam2, stronger effect = lower value 0.85 | locus YEL003W, strain gim4, stronger effect = lower value 0.793 | locus YEL037C, strain rad23, stronger effect = lower value 0.856 | locus YER015W, strain faa2, stronger effect = lower value 0.561 | locus YER016W, strain bim1, stronger effect = lower value 0.906 | locus YER155C, strain BEM2 (second series), stronger effect = lower value 0.759 | locus YER155C, strain BEM2, stronger effect = lower value 0.862 | locus YFR010W, strain ubp6, stronger effect = lower value 0.699 | locus YGL086W, strain mad1, stronger effect = lower value 0.832 | locus YGL248W, strain PDE1, stronger effect = lower value 0.769 | locus YGL253W, strain hxk2, stronger effect = lower value 0.77 | locus YGR135W, strain pre9, stronger effect = lower value 0.758 | locus YGR252W, strain gcn5, stronger effect = lower value 0.471 | locus YHR013C, strain ard1, stronger effect = lower value 0.54 | locus YHR027C, strain rpn1, stronger effect = lower value 0.68 | locus YHR129C, strain ARP1, stronger effect = lower value 0.842 | locus YHR142W, strain chs7, stronger effect = lower value 0.734 | locus YHR200W, strain rpn10, stronger effect = lower value 0.904 | locus YIL066C, strain RNR3, stronger effect = lower value 0.821 | locus YJL092W, strain hpr5, stronger effect = lower value 0.817 | locus YJL095W, strain BCK1 (second series), stronger effect = lower value 0.332 | locus YJL129C, strain trk1, stronger effect = lower value 0.61 | locus YJL164C, strain tpk1, stronger effect = lower value 0.622 | locus YJL166W, strain qcr8, stronger effect = lower value 0.735 | locus YJL187C, strain SWE1 (second series), stronger effect = lower value 0.731 | locus YJL187C, strain SWE1, stronger effect = lower value 0.878
